Results taken from ChEMBL document CHEMBL3433997, “St. Jude Leishmania screening dataset” (2016).

Legend:
Assay type in all cases: functional
[1] = target: Solute carrier family 2, facilitated glucose transporter member 1 (Homo sapiens) (UniProt P11166); test: ST_JUDE_LEISH: Cytotoxicity at 2uM final concentration against transgenic Leishmania Mexicana promastigotes LmGLUT1 that are glucose transport deficient and complemented with the human glucose transporter GLUT1. Activity is measured by DNA content using SYBR green in vitro
Solute carrier family 2, facilitated glucose transporter member 1 (Homo sapiens), sequence (P11166 whole entry): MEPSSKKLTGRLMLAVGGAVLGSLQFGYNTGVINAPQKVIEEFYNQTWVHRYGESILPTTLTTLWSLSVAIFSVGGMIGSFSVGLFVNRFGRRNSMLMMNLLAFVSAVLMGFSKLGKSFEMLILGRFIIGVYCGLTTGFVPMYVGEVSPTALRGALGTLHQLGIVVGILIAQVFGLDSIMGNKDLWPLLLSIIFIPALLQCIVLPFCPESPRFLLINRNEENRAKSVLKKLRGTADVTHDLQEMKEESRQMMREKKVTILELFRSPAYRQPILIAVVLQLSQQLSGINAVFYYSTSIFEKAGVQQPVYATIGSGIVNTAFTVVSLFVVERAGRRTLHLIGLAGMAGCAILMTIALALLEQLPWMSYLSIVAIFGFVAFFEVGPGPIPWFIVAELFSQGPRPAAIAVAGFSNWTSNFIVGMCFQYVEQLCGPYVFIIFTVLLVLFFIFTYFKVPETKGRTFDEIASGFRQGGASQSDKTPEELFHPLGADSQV

[2] = target: Hexose transporter 1 (Plasmodium falciparum) (UniProt O97467); test: ST_JUDE_LEISH: Cytotoxicity at 2uM final concentration against transgenic Leishmania Mexicana promastigotes LmPfHT that are glucose transport deficient and complemented with the Plasmodium falciparum hexose transporter. Activity is measured by DNA content using SYBR green in vitro
[3] = target: Glucose transporter (Leishmania mexicana) (UniProt O61059); test: ST_JUDE_LEISH: Cytotoxicity at 2uM final concentration against transgenic Leishmania Mexicana promastigotes LmGT2 that are glucose transport deficient and complemented with the L. Mexicana glucose transporter 2. Activity is measured by DNA content using SYBR green in vitro

| Compound | inhibition [1] | inhibition [2] | inhibition [3] |
| --- | --- | --- | --- |
| NC(=O)c1ccccc1OCC(=O)Nc1cccc(-c2cccc(-c3nc4ccccc4[nH]3)c2)c1 | 0.34% | 1.07% | -4.32% |
| COc1ccc(Nc2nccc(N3CCC(NC(=O)c4cc5ccccc5s4)C3)n2)cc1 (stereo unspecified) | -3.12% | 1.28% | -1.61% |
| Cn1cncc1CCN(Cc1ccc(-c2ccc(C(F)(F)F)cc2)cc1)C(=O)Cn1c(SCc2cccc(F)c2F)cc(=O)c2ccccc21 | 4.77% | 1.65% | 2.14% |
| CC(C)(C)C(=O)Nc1ccc(C(=O)Nc2cccc(-c3nc4ccccc4[nH]3)c2)cc1 | 1.87% | 0.85% | -0.79% |
| Cc1noc(C)c1-c1cccc(CNCc2cccc(-c3csc(-c4nc5ccccc5[nH]4)c3)c2)c1 | 2.13% | 3.22% | 1.31% |
| CCN(CCCNc1nc(=S)[nH]c2cc(OC)c(OC)cc12)c1ccccc1 | -0.4% | -1.25% | -4.13% |
| OC(CNc1ccnc(Nc2ccc(Cl)cc2)n1)c1cccc(C(F)(F)F)c1 (stereo unspecified) | 1.93% | 2.79% | 0.49% |
| COc1ccc(-c2cnn3ccc(Nc4cc(OC)c(OC)c(OC)c4)nc23)cc1OC | 17.3% | 11.4% | 9.46% |
| COC(=O)c1ccc2c(c1)nc(Nc1cccc(F)c1)n2CC(O)c1ccccn1 (stereo unspecified) | 4.12% | 3.8% | 2.91% |
| COc1ccccc1C1CCN(Cc2csc(NC(=O)c3ccc(-c4ccc(C(F)(F)F)cc4)cc3)n2)CC1 | 7.33% | 6.58% | 3.56% |
| CCOc1ccc(Nc2cc(C)nc(Nc3ccc(OCC)cc3)n2)cc1 | 0.78% | 2.01% | 1.02% |
| Cc1cc(CNCCCCCNCc2ccc(Cl)cc2)ccc1O | 1.35% | 1.91% | 2.91% |
